Reference: PubChem BioAssay
Some of the results follow. Calls of active or inactive are those of the source. Cut-off read from the data, not from the text of the source, unless noted: active = response below about 50% or above about 160%; inactive = in between.

Columns and labels:
[1] = target: Regulator of G-protein signaling 16 (Homo sapiens) (UniProt O15492); assay: small molecules altering RGS protein interactions with GNAO1 – biochemical, multiplexed beads, flow cytometry, RGS4/7/8/16/19, primary screen (AID 1504; call rule not given here;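 note: fluorescently labeled Galpha-o bound to GDP with aluminium fluoride binding biotinylated RGS beads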); details: multiplexed bead flow cytometry, measured here: RGS16 interaction, at 10 µM
[2] = target: Regulator of G-protein signaling 19 (Homo sapiens) (UniProt P49795); assay: as above; details: multiplexed bead flow cytometry, measured here: RGS19 interaction, at 10 µM
[3] = target: Regulator of G-protein signaling 4 (Homo sapiens) + Guanine nucleotide-binding protein G(o) subunit alpha (Homo sapiens) (UniProt P49798+P09471); assay: as above; details: multiplexed bead flow cytometry, at 10 µM
Sequence of Regulator of G-protein signaling 4 (Homo sapiens) + Guanine nucleotide-binding protein G(o) subunit alpha (Homo sapiens) (P09471 whole entry, looked up): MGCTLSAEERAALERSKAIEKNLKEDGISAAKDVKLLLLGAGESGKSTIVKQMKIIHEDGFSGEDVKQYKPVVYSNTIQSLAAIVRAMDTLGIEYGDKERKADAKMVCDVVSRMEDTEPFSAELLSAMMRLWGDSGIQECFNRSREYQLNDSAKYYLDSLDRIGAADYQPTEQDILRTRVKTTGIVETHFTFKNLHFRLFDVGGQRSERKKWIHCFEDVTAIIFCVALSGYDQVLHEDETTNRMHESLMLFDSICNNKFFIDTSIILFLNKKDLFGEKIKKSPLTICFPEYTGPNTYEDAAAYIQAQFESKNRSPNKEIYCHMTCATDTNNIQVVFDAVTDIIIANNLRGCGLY
Sequence of Regulator of G-protein signaling 4 (Homo sapiens) + Guanine nucleotide-binding protein G(o) subunit alpha (Homo sapiens) (P49798 whole entry, looked up): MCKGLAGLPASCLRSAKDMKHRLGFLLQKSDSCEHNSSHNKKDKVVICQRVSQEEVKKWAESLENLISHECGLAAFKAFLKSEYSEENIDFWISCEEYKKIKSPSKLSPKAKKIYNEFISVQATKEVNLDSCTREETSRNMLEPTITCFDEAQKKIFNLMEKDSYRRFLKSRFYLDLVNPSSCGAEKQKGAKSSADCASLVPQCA

[4] = target: Regulator of G-protein signaling 7 (Homo sapiens) (UniProt P49802); assay: as above; details: multiplexed bead flow cytometry, measured here: RGS7 interaction, at 10 µM
[5] = target: Regulator of G-protein signaling 8 (Homo sapiens) (UniProt P57771); assay: as above; details: multiplexed bead flow cytometry, measured here: RGS8 interaction, at 10 µM
[6] = interference with biotin-avidin bead interaction – biochemical, flow cytometry, bead-based, counter-screen for RGS protein interaction modulators (AID 1783;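 active = inhibition above 50%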;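 note: median green fluorescence of gated singlet beads compared with DMSO control wells; 0% = DMSO wells and 100% = complete loss of bead fluorescence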); details: streptavidin beads, fluorescein-biotin binding; at 10 µM, stronger effect = higher value
[7] = target: Guanine nucleotide-binding protein G(o) subunit alpha (Homo sapiens) (UniProt P09471); assay: retest of RGS8-Galphao interaction hits – biochemical, multiplexed bead flow cytometry, single concentration, confirmation (AID 1836; in the data active = binding response below about 72% or above about 130%; inactive = in between;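 note: Galphao activated as GDP AlF4 complex before binding bead RGS8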); details: bead-based flow cytometry RGS8-Galphao binding, fluorescence; at 10 µM; actives lie on both sides
Sequence of Guanine nucleotide-binding protein G(o) subunit alpha (Homo sapiens) (P09471 whole entry, looked up): as the sequence (P09471 whole entry, looked up) above

[8] = target: Guanine nucleotide-binding protein G(o) subunit alpha (Homo sapiens) (UniProt P09471); assay: retest of RGS7-Galphao interaction hits – biochemical, multiplexed bead flow cytometry, single concentration, confirmation (AID 1837; in the data active = response below about 75% or above about 130%; inactive = in between;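 note: fluorescent Galphao activated with GDP and aluminum fluoride binding bead-coupled RGS7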); details: bead-based flow cytometry RGS7-Galphao binding; at 10 µM; actives lie on both sides
[9] = target: Regulator of G-protein signaling 16 (Homo sapiens) + Guanine nucleotide-binding protein G(o) subunit alpha (Homo sapiens) (UniProt O15492+P09471); assay: RGS16 and Galphao interaction regulators – biochemical, single concentration, multiplexed bead flow cytometry, confirmation (AID 1838; in the data active = response below about 74% or above about 130%; inactive = in between;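 note: Galphao activated as the GDP aluminium fluoride complex binding bead-coupled RGS16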); details: bead-based flow cytometry, at 10 µM, actives lie on both sides
Sequence of Regulator of G-protein signaling 16 (Homo sapiens) + Guanine nucleotide-binding protein G(o) subunit alpha (Homo sapiens) (O15492 whole entry, looked up): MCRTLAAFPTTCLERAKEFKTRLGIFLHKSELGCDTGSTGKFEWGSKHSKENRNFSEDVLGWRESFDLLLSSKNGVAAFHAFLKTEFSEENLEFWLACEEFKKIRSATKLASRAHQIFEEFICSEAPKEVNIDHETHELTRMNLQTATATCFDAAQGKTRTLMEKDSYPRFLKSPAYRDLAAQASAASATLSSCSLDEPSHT
Sequence of Regulator of G-protein signaling 16 (Homo sapiens) + Guanine nucleotide-binding protein G(o) subunit alpha (Homo sapiens) (P09471 whole entry, looked up): as the sequence (P09471 whole entry, looked up) above

[10] = target: Guanine nucleotide-binding protein G(o) subunit alpha (Homo sapiens) (UniProt P09471); assay: RGS4 and Galphao interaction regulators – biochemical, single concentration, multiplexed bead flow cytometry, confirmation (AID 1840; in the data active = binding response below about 74% or above about 130%; inactive = in between); details: at 10 µM, actives lie on both sides
[11] = target: Guanine nucleotide-binding protein G(o) subunit alpha (Homo sapiens) + Regulator of G-protein signaling 19 (Homo sapiens) (UniProt P09471+P49795); assay: RGS19 interaction with Gαo, hit retest – biochemical, single point, multiplexed bead flow cytometry, confirmation (AID 1841); details: bead-based flow cytometry RGS19-Galphao binding; at 10 µM; actives lie on both sides;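 note: 100% = no compound control and 0% = blank background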
Sequence of Guanine nucleotide-binding protein G(o) subunit alpha (Homo sapiens) + Regulator of G-protein signaling 19 (Homo sapiens) (P09471 whole entry, looked up): as above
Sequence of Guanine nucleotide-binding protein G(o) subunit alpha (Homo sapiens) + Regulator of G-protein signaling 19 (Homo sapiens) (P49795 whole entry, looked up): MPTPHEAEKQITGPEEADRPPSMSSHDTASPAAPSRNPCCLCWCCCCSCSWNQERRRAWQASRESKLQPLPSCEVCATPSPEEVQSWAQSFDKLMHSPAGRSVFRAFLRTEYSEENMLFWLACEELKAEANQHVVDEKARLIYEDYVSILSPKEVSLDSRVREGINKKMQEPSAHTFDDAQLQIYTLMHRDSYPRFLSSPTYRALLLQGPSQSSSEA

Structure (SMILES) | RGS16–Galpha-o binding response [1] [%] | RGS19–Galpha-o binding response [2] [%] | RGS4–Galpha-o binding response [3] | RGS7–Galpha-o binding response [4] [%] | RGS8–Galpha-o binding response [5] [%] | inhibition [6] | binding response (% of control) [7] | response (percent of control binding) [8] | response (% of control binding) [9] | binding response (% of control) [10] | response (percent of control binding) [11]
CC(=O)N1CC[n+]2c(-c3ccc([N+](=O)[O-])cc3)csc21 | 12.8 | 114 | 57% (active) | 102 | 63.1 | -0.8% (inactive) | 80.5% (inactive) | 67.2% (active) | 58% (active) | 66.7% (active) | 62.5% (inactive)
O=C(NC1CC1)c1ccc2c(c1)NC(=O)c1ccccc1S2 | 113 | 370 | 113% (active) | 191 | 98.7 | – | – | – | – | – | –
CCC(=O)Nc1c(S(=O)(=O)c2ccccc2)c2nc3ccccc3nc2n1Cc1ccccc1 | 13.9 | 285 | 89.8% (active) | 87.2 | 70.1 | -0.3% (inactive) | 103% (inactive) | 99.2% (inactive) | 104% (inactive) | 103% (inactive) | 101% (inactive)
CCOc1ccc(NC(=O)CSc2nc3ccccc3c(=O)n2Cc2cccs2)cc1 | -1.24 | 116 | 84.3% (active) | 81.9 | 75.5 | 1.1% (inactive) | 101% (inactive) | 104% (inactive) | 104% (inactive) | 102% (inactive) | 102% (inactive)
CCOC(=O)C1=C(c2ccccc2)N=C2SCC(=O)N2C1c1ccc(O)c(OC)c1 (centres undefined) | 222 | -290 | 121% (active) | 122 | 144 | 0% (inactive) | 109% (inactive) | 108% (inactive) | 110% (inactive) | 106% (inactive) | 104% (inactive)
CCOc1cc(C(=O)N2CCc3cc(OC)c(OC)cc3C2)ccc1OC(F)F | 124 | -289 | 128% (active) | 159 | 105 | – | – | – | – | – | –
O=[N+]([O-])C(=c1ccc2c(c1)N1C3=C(CCCC3)CC3CCCCC31N=2)[N+](=O)[O-] (centres undefined) | 20.9 | 357 | 80.6% (active) | -195 | 43.8 | – | – | – | – | – | –
Cc1ccc(C)c(OCC(=O)N2CCN(C(=O)c3ccco3)CC2)c1 | 24.4 | 113 | 83.7% (active) | 89.8 | 88.5 | 2.8% (inactive) | 104% (inactive) | 104% (inactive) | 107% (inactive) | 106% (inactive) | 110% (inactive)
CC(=O)c1ccc(NC(=S)NC(=O)CC(C)C)cc1 | 21.8 | 162 | 91.6% (active) | 91.6 | 81.4 | 3.2% (inactive) | 99.1% (inactive) | 86.2% (inactive) | 93.9% (inactive) | 93.6% (inactive) | 87.5% (inactive)
Oc1ccc(-c2onc3ccc(Cl)cc23)cc1 | 415 | 108 | 118% (active) | 110 | 144 | 0% (inactive) | 92.4% (inactive) | 89.7% (inactive) | 91.4% (inactive) | 89% (inactive) | 79.4% (inactive)
CN(C)CCN=c1cc(-c2ccccc2)oc2ccc(Cl)cc12 | 103 | 95.4 | 110% (active) | 155 | 102 | -3.8% (inactive) | 107% (inactive) | 111% (inactive) | 113% (inactive) | 107% (inactive) | 108% (inactive)
O=C(Nc1cccc(F)c1)c1coc(=O)c(Br)c1 | 100 | 108 | 83.8% (active) | 45.3 | 80.8 | -1.3% (inactive) | 110% (inactive) | 105% (inactive) | 109% (inactive) | 103% (inactive) | 118% (inactive)
CC(NC(=O)COC(=O)C1CCN(S(=O)(=O)c2ccccc2C(F)(F)F)CC1)c1ccccc1 (centres undefined) | 327 | -23.1 | 118% (active) | 115 | 148 | -0.6% (inactive) | 98.3% (inactive) | 96.9% (inactive) | 99.8% (inactive) | 97.2% (inactive) | 97.7% (inactive)
CCn1c(CSCc2c(Cl)cccc2Cl)n[nH]c1=S | 46.1 | 1140 | 55.9% (active) | -29.3 | 55.5 | 1.4% (inactive) | 89% (inactive) | 89.5% (inactive) | 88.1% (inactive) | 94.2% (inactive) | 83.5% (inactive)
C/C(=C/C(=O)N1CCN(C)CC1)C(=O)O | 234 | -6.25 | 109% (active) | 105 | 125 | 0.5% (inactive) | 104% (inactive) | 98.7% (inactive) | 105% (inactive) | 102% (inactive) | 102% (inactive)
CN(CC(=O)NC1CCCCC1)S(=O)(=O)c1cccc2cccnc12 | 94.7 | 114 | 110% (active) | 241 | 89.3 | – | – | – | – | – | –
O=C(CN1CCOCC1)Nc1ccccc1 | 297 | 103 | 115% (active) | 112 | 145 | 2.3% (inactive) | 97.1% (inactive) | 92.3% (inactive) | 94.4% (inactive) | 97.7% (inactive) | 97.1% (inactive)
NC(=O)Cc1ccc2sc(-c3ccccc3)nc2c1 | 23.6 | 149 | 94.3% (active) | 92.4 | 84 | -0.3% (inactive) | 98.7% (inactive) | 43.6% (active) | 80% (inactive) | 55.9% (active) | 78.6% (inactive)
C=CCn1c(=NC(=O)c2cccs2)sc2cc(NC(C)=O)ccc21 | 152 | 58.7 | – | 152 | 136 | -1.6% (inactive) | 103% (inactive) | 107% (inactive) | 103% (inactive) | 102% (inactive) | 109% (inactive)

Structure (SMILES) | RGS16–Galpha-o binding response [1] [%] | RGS19–Galpha-o binding response [2] [%] | RGS4–Galpha-o binding response [3] | RGS7–Galpha-o binding response [4] [%] | RGS8–Galpha-o binding response [5] [%] | inhibition [6] | binding response (% of control) [7] | response (percent of control binding) [8] | response (% of control binding) [9] | binding response (% of control) [10] | response (percent of control binding) [11]
Cc1ccccc1CS(=O)(=O)CC1(O)CCN(C(=O)c2cccc(C(F)(F)F)c2)CC1 | 106 | 115 | 110% (active) | 157 | 100 | 2.5% (inactive) | 104% (inactive) | 105% (inactive) | 102% (inactive) | 105% (inactive) | 78.9% (inactive)
CCOc1ccccc1NC(=O)c1cc(S(=O)(=O)N2CCC3(CC2)OCCO3)ccc1F | 4.15 | 139 | – | 15.2 | 33 | – | – | – | – | – | –
COc1cccc(C(=O)NCCSc2ccc(Br)cc2)c1 | 11.1 | 1100 | – | 16.5 | 20.7 | -0.2% (inactive) | 103% (inactive) | 106% (inactive) | 104% (inactive) | 104% (inactive) | 83.7% (inactive)
COc1ccccc1NC(=O)CCCc1c[nH]c2ccccc12 | 109 | 78.4 | – | 312 | 85 | 2.9% (inactive) | 95.7% (inactive) | 89.4% (inactive) | 97.2% (inactive) | 92.5% (inactive) | 92.9% (inactive)
CC(=O)Nc1nc(N(C)C)nc(N(C)C)n1 | 28 | 162 | – | -0.2 | 25.1 | 3.9% (inactive) | 100% (inactive) | 103% (inactive) | 104% (inactive) | 104% (inactive) | 109% (inactive)
Cc1cc(C)n(CC(O)CN(c2ccccc2)S(=O)(=O)c2ccc3ccccc3c2)n1 (centres undefined) | -6.51 | 163 | – | 1.45 | 15 | 1.1% (inactive) | 101% (inactive) | 104% (inactive) | 103% (inactive) | 104% (inactive) | 98.9% (inactive)
CCOC(=O)NNc1cc(C(F)(F)F)ccn1 | 148 | 84.9 | – | 66.9 | 133 | -0.7% (inactive) | 104% (inactive) | 107% (inactive) | 104% (inactive) | 102% (inactive) | 109% (inactive)
FC(F)Oc1ccccc1C1CC(c2ccc(Br)s2)Nc2ncnn21 (centres undefined) | 215 | -1720 | – | 163 | 111 | 2.6% (inactive) | 99.3% (inactive) | 98% (inactive) | 97.2% (inactive) | 95.9% (inactive) | 96% (inactive)
COc1ccc(CCC(=O)OCC(=O)Nc2ccc(C)c(S(=O)(=O)N(C)C)c2)cc1 | 69.9 | -376 | 84.4% (active) | 45.2 | 57.7 | 2.5% (inactive) | 104% (inactive) | 104% (inactive) | 104% (inactive) | 103% (inactive) | 100% (inactive)
Cc1ccc(Cn2ccc(NC(=O)c3cc(C(C)C)on3)n2)cc1 | 47.2 | -20 | – | 43.9 | 55.8 | – | – | – | – | – | –
Cc1cc2nc(C)n(CCCNC(=O)Nc3ccccc3)c2cc1C | 283 | 94.8 | – | 180 | 170 | -0.5% (inactive) | 102% (inactive) | 104% (inactive) | 103% (inactive) | 104% (inactive) | 97.2% (inactive)
Cc1cc(=O)n2[nH]c(-c3sccc3-n3c(C)ccc3C)cc2n1 | 44.4 | 5890 | – | -34.3 | 61.1 | -1.8% (inactive) | 103% (inactive) | 86.4% (inactive) | 95.8% (inactive) | 89.2% (inactive) | 80.1% (inactive)
CN(C)S(=O)(=O)Oc1ccccc1C(=O)Nc1ccccc1Cl | 100 | 70.6 | 114% (active) | 223 | 97.6 | -0.2% (inactive) | 97.3% (inactive) | 101% (inactive) | 100% (inactive) | 98.9% (inactive) | 83.3% (inactive)
COc1ccc(C(=O)COC(=O)c2ccc3ccccc3n2)cc1 | -0.98 | 167 | – | 39 | 28.9 | -1% (inactive) | 95.5% (inactive) | 86.7% (inactive) | 95.4% (inactive) | 92.6% (inactive) | 93.7% (inactive)
Nc1ccc(C(=O)OCC(=O)NC2CCS(=O)(=O)C2)cc1[N+](=O)[O-] (centres undefined) | -10.3 | 179 | – | 289 | 6.98 | -1.4% (inactive) | 101% (inactive) | 103% (inactive) | 99.9% (inactive) | 100% (inactive) | 103% (inactive)
CCCn1nnnc1NC(=O)COc1ccc(Cl)cc1C | 2.27 | -359 | – | 17.1 | 11.9 | – | – | – | – | – | –
O=C(CN1CCCCC1)N1c2ccccc2Sc2ccc(C(F)(F)F)cc21 | -6.83 | 241 | – | 27.5 | 22.7 | – | – | – | – | – | –
CCOC(=O)c1oc2c(CN3CCN(C)CC3)c(O)ccc2c(=O)c1-c1ccc(Br)cc1 | 142 | 79.7 | 132% (active) | 318 | 107 | -0.6% (inactive) | 97.5% (inactive) | 95.5% (inactive) | 98.4% (inactive) | 96.9% (inactive) | 92.8% (inactive)
